In the library only some 1.5% were active in any assay of this set; here they are far more common.
CRFR2-BP ag: agonists of CRF-BP/CRF-R2 complex, primary screen, cell-based, HEK293, calcium dye fluorescence, uHTS | CRF-binding protein / CRF receptor 2 complex (human) | 350,000 tested, 0.46% active | activation, % at 13.2 µM | calcium dye fluorescence (FLIPR); percent of saturating CRF peptide response;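 active means activation of at least 50%, plus an integration ratio under a set limit after plate pattern correction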;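 further: plate controls were neutral control wells without compound for no effect and CRF at EC100 for full effect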
IDE cell inh: human IDE inhibitors in live cells, primary screen, fluorescence polarization, HEK cells, FAbetaB substrate; FAbetaB cleavage; inhibition, % at 5.59 µM; 320,000 tested, 0.41% active;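 active means percent inhibition above the average of all tested compounds plus 3 SD, set per screening campaign, cut at about 16% in these data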;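 further: IDE supplied by intact live HEK cells; FP after avidin binding of uncleaved biotin substrate so inhibition keeps polarization high; 0% = DMSO wells and 100% = 60 µM reference IDE inhibitor Ii1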
Target sequence (P14735 whole entry, looked up): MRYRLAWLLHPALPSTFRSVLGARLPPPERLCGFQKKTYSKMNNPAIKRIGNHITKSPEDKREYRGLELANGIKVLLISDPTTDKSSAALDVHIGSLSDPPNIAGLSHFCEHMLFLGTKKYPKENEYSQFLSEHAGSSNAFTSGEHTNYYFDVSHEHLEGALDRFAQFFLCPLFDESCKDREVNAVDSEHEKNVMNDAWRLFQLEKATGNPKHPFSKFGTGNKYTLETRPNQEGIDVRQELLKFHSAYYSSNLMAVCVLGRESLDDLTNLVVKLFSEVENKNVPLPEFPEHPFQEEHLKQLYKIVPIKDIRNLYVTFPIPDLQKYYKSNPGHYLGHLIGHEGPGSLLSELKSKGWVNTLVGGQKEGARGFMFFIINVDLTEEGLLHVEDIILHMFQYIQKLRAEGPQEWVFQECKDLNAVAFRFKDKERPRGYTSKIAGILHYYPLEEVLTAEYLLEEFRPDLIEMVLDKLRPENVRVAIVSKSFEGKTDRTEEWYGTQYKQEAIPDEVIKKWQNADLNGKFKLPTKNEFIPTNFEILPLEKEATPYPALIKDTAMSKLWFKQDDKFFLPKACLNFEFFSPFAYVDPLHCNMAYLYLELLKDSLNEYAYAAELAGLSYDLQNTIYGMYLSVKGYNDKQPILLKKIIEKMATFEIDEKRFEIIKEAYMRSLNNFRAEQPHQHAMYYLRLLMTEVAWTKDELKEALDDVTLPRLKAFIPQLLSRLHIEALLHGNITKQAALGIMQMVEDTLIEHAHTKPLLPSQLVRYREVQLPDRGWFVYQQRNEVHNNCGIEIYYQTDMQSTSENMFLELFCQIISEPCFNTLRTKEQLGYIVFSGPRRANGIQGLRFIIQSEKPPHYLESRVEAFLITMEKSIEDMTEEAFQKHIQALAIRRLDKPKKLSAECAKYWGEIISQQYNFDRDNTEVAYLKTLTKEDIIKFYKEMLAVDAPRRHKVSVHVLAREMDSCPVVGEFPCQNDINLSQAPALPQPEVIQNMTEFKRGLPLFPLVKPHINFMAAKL
RTF Ca sens act: cardiac RTF calcium sensitivity activators, primary screen, biochemical, IANBD-TnC fluorescence, EC20 calcium; Troponin I, cardiac muscle (Homo sapiens) + Troponin T, cardiac muscle (Homo sapiens) + …; IANBD-labeled TnC RTF fluorescence at EC20 calcium; 0% EC20 calcium, 100% full calcium; activation, % at 7.2 µM; 340,000 tested, 0.24% active; AID 493008, 2010;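 active means activation above the mean over all tested compounds plus 3 SD, cut at about 30% in these data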;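 further: rise in fluorescence read as greater calcium sensitivity of cardiac thin filaments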
IDE cell activ: human IDE activators in live cells, primary screen, fluorescence polarization, HEK cells, FAbeta-B substrate; activation, % at 5.96 µM; FAbeta-B cleavage; 0% vehicle, 100% cell-free pure enzyme wells; Insulin-degrading enzyme (Homo sapiens), P14735; 340,000 tested, 0.073% active;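 active means activation above the mean of all tested compounds plus 3 SD, set per screening campaign, cut at about 17% in these data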
Cardiac RTF inh: cardiac RTF calcium sensitivity inhibitors, primary screen, biochemical, IANBD-TnC fluorescence, EC70 calcium; Troponin I, cardiac muscle (Homo sapiens) + Troponin T, cardiac muscle (Homo sapiens) + …; 340,000 tested, 0.12% active; inhibition, % at 7.15 µM; AID 493244, 2011; IANBD-labeled cardiac RTF, Ca2+ fluorescence;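 active means inhibition above the mean inhibition of all tested compounds plus 3 SD, cut at about 17% in these data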;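 further: assay run at fixed EC70 calcium of 1.6 mM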
CRFR2-BP antag: antagonists of CRF-BP/CRF-R2 complex, primary screen, cell-based, HEK293, calcium dye fluorescence, uHTS | CRF-induced calcium fluorescence | inhibition, % at 11.8 µM | 350,000 tested, 0.59% active | AID 588475, 2011;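 active means inhibition of the ligand-induced calcium signal above about 50% at the single tested concentration, limit read from the data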
Starred values were filed as active, the others as inactive; i = inactive; / = no result shown.

SMILES	CRFR2-BP ag	IDE cell inh	RTF Ca sens act	IDE cell activ	Cardiac RTF inh	CRFR2-BP antag
O=CNC1c2ccccc2CCc2ccccc21	-5	/	-3	3	0	1
CCOC(=O)c1nn(-c2ccccc2)c(=O)cc1OCC(=O)Nc1ccccc1OCC	-1	3	14	-4	-3	0
N#C/C(=C\c1ccc(-c2ccc(C(=O)O)cc2)o1)C(=O)NCC1CCCO1 (centres undefined)	2	3	-1	5	5	3
Fc1ccc2[nH]c3c(NCCN4CCOCC4)ncnc3c2c1	-2	3	-5	-1	3	15
CCCS(=O)(=O)N1CCC(C(=O)NCCCOC(C)C)CC1	3	5	8	3	-10	60*
Cc1nn(C)c(C)c1N1C(=O)c2cccc3c(Br)ccc(c23)C1=O	-3	7	8	-6	-5	22
COc1ccc(C2CCCN2C(=S)Nc2ccc(C)c(C)c2)cc1OC (centres undefined)	-1	5	9	-5	-21	33
COC(=O)c1sc2cc([N+](=O)[O-])cc(SCC(C)C)c2c1N	55*	8	4	-2	-25	-156
CCN1CCN(Cc2ccc(NC(=O)c3cc(NC(=O)N4CCNC4=O)cc(OC)c3)cc2C(F)(F)F)CC1	0	-1	2	-3	-2	-4
COc1ccc(Nc2cc3n(c(=O)n2)CCc2cc(OC)c(OC)cc2-3)cc1	1	0	-3	2	-3	32
Cc1ccc(C(=O)NN2C(=O)/C(=C/c3cn(C)c4ccccc34)SC2=S)cc1	43	3	77*	-18	-55	-91
CCOCCCNc1nc2c(C)cccn2c(=O)c1/C=C1\SC(=S)N(CC(C)C)C1=O	170*	5	3	-1	5	-358
COc1ccc(C(=O)Nc2ccc(C3CC3(Cl)Cl)cc2)cc1 (centres undefined)	3	5	5	3	-4	75*
O=C(Nc1ccc(Br)cc1)c1cc([N+](=O)[O-])cc([N+](=O)[O-])c1	1	-3	1	5	-3	10
O=C(CCl)Nc1ccccc1Sc1ccc(Cl)cc1	1	9	9	-1	-6	67*
COC(=O)c1c(NS(=O)(=O)Cc2ccccc2)sc2c1CCCC2	-1	2	-13	-2	1	6
CSc1ccc(C(=O)C2CCCN(C(=O)CCc3c(C)nn(C)c3C)C2)cc1 (centres undefined)	1	-4	-3	-1	1	-11
CCOC(=O)c1c(NC(=O)C(C)Sc2cccc[n+]2[O-])sc2c1CCN(Cc1ccccc1)C2 (centres undefined)	51*	1	15	-2	-10	7
Cc1ccc(NC(=O)CCCn2nc(C)c3c(C)n(-c4ccccc4)nc3c2=O)c(Cl)c1	-1	-1	-2	2	2	-15
O=C(NC(=S)NNC(=O)c1ccccc1O)c1ccc([N+](=O)[O-])cc1	50*	-2	1	0	-12	18
Brc1ccc(-c2csc(N3CCOCC3)n2)cc1	0	-5	-2	-7	2	-7
CCCC1CC(C#N)N(N(C)C)C1=C(C#N)C#N (centres undefined)	0	2	1	0	-2	52*
CC(=O)Oc1ccc(-n2c(=O)c3ccccc3c3ccccc3c2=O)cc1	-1	1	5	4	-2	32
Cc1cc(C)nc(SCC(=O)NC(=O)c2ccccc2O)n1	0	2	39*	-4	-6	-11
CC1(C)Cc2c(sc3c2c(=O)n(Cc2ccccc2)c2nncn32)CO1	-1	/	2	0	2	6
O=C(N/N=C/c1cc(Br)cc(Br)c1O)c1ccncc1	167*	7	/	/	/	-164

Screening results: PubChem, several laboratories
